# Results as given in PubChem BioAssay AID2061318 (National Center for Advancing Translational Sciences (NCATS), 2025).
# Records with an inconclusive call do not appear. Calls of active or inactive are those of the source. Calls follow the shape of the dose curve; as a rule, active = well fitted inhibition curve with a large enough effect; inconclusive = small, poorly fitted or top-dose-only effect; inactive = flat fitted curve, though single readings scatter.
# Experiment: Identification of antibody-drug conjugate (ADC) payloads which are substrates of ATP-binding cassette drug efflux transporters: ABCB1-HEK293-MDR-19 cell line
# Settings: HEK293 ABCB1 (MDR-19) viability, CellTiter-Glo, 48 h
# Source text: Antibody-drug conjugates (ADCs) feature an antibody recognizing a specific protein joined to a potent toxic payload. Numerous antibody-drug conjugates have received FDA approval; however, clinical resistance arises. Resistance mechanisms include decreased expression or mutation of the antibody target, impaired payload release, or increased expression of ATP-binding cassette (ABC) efflux transporters associated with multidrug resistance. We therefore sought to characterize the interaction of ABC multidrug transporters with ADC payloads. We performed a high-throughput screen with 27 common ADC payloads using cells lines expressing ABC transporters P-glycoprotein (P-gp, encoded by ABCB1) or ABCG2 (encoded by ABCG2). Confirmatory assays were also performed using cells transfected to express P-gp, ABCG2, or MRP1 (encoded by ABCC1). Several commonly used ADC payloads were substrates of P-gp, including calicheamicin gamma1, monomethyl auristatin E, DM1, and DM4. All the pyrrolobenzodiazepines tested - SJG136, SGD-1882, SG2057, and SG3199 - were substrates of P-gp, ABCG2, and MRP1. […] These findings highlight the risk of transporter-mediated resistance with certain ADC payloads and underscore the importance of selecting payloads that evade ABC transporter recognition in future ADC development.
# HEK-293 cells were transfected with empty vector (pcDNA) or vector containing the human ABCB1 (MDR-19), ABCG2 (R-5), or ABCC1 gene (MRP1) and were maintained in EMEM with 2 mg/mL G418 added to maintain transporter expression. The HeLa derivative KB-3-1 and the P-gp overexpressing KB-8-5-11 subline were maintained in DMEM; KB-8-5-11 additionally received 100 ng/mL colchicine. H460 parental cells were obtained from the Division of Cancer Treatment and Diagnosis Tumor Repository, National Cancer Institute at Frederick, MD and were cultured in RPMI. The ABCG2 expressing subline H460 MX20 was generated by selecting H460 cells in 20 nM mitoxantrone. Media in all cases was supplemented with 10% FBS and 1% penicillin-streptomycin. We explored 27 common ADC payloads, in two orthogonal, paired cell line sets-a drug selected and transfected set for each transporter--to identify substrates of the ABC transporters P-gp and ABCG2. Compounds were sourced from Levena Biopharma (San Diego, CA), Selleck Chem (Houston, TX), ChemieTek (Indianapolis, IN), or Microsource Discovery Systems (Gaylordsville, CT). Screening was performed as previously described. Briefly, cells were plated at a density of 500 cells/well in 1536 well plates with compounds added using a 1536-head pin tool (Kalypsys, San Diego CA). Cells were incubated with cytotoxic drugs and processed with CellTiter Glo reagent (Promega, Madison, WI) to determine viability after 48 hours. P-gp substrates were identified by comparing compound activity between paired sets of low-expressing (sensitive) and over-expressing (resistant) cell lines.
row,SMILES,Potency
1,CN(C)CCOc1ccc2[nH]c(C(=O)N3C[C@@H](CCl)c4c3cc(O)c3ccccc43)cc2c1,0.4 nM (active)
2,COc1cc2cc(c1Cl)N(C)C(=O)C[C@H](O)[C@]1(C)O[C@H]1[C@H](C)C1C[C@@](O)(NC(=O)O1)[C@H](OC)/C=C/C=C(\C)C2,2980 nM (active)
3,COC(=O)c1cc2c3c(cc(O)c2[nH]1)N(C(=O)c1cc2cc(OC)c(OC)c(OC)c2[nH]1)CC3CCl (centres undefined),0.5 nM (active)
4,CCN(C(C)=O)[C@H]1CO[C@@H](O[C@H]2[C@H](O[C@H]3C#C/C=C\C#C[C@]4(O)CC(=O)C(NC(=O)OC)=C3/C4=C\CSSSC)O[C@H](C)[C@@H](NO[C@H]3C[C@H](O)[C@H](SC(=O)c4c(C)c(I)c(O[C@@H]5O[C@@H](C)[C@H](O)[C@@H](OC)[C@H]5O)c(OC)c4OC)[C@@H](C)O3)[C@@H]2O)C[C@@H]1OC,748 nM (active)
5,CCN[C@H]1CO[C@@H](O[C@H]2[C@H](O[C@H]3C#C/C=C\C#C[C@]4(O)CC(=O)C(NC(=O)OC)=C3/C4=C\CSSSC)O[C@H](C)[C@@H](NO[C@H]3C[C@H](O)[C@H](SC(=O)c4c(C)c(I)c(O[C@@H]5O[C@@H](C)[C@H](O)[C@@H](OC)[C@H]5O)c(OC)c4OC)[C@@H](C)O3)[C@@H]2O)C[C@@H]1OC,14.9 nM (active)
6,COc1cccc2c1C(=O)c1c(O)c3c(c(O)c1C2=O)C[C@@](O)(C(=O)CO)C[C@@H]3O[C@H]1C[C@H](N)[C@H](O)[C@H](C)O1,748 nM (active)
7,COc1cccc2c1C(=O)c1c(O)c3c(c(O)c1C2=O)C[C@@](O)(C(=O)CO)C[C@@H]3O[C@H]1C[C@H]2[C@H](O[C@@H]3[C@@H](OC)OCCN32)[C@H](C)O1,0.0941 nM (active)
8,CC(C)(C)OC(=O)Nc1ccc2[nH]c(C(=O)N3C[C@@H](CCl)c4c3cc(O)c3ccccc43)cc2c1,9.4 nM (active)
9,CCc1c2c(nc3ccc(O)cc13)-c1cc3c(c(=O)n1C2)COC(=O)[C@]3(O)CC,11.8 nM (active)
